Experimental findings from PubChem BioAssay (NCATS) are described below.

Test [1] in a line: qHTS assay for cell viability of HEK293 cells (AID 743288). Note: % is set by controls: 0 for no effect and ±100 for the full control effect; nearly all actives have a fitted effect of over 50% in size. The settings on record: ATP luminescence (CellTiter-Glo), 18 h; max response: active compounds read low. Put shortly: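 Parental HEK293 cells were seeded at 2,000 cells/well, rested at least 5 h at 37 C, then exposed to compounds in DMSO for 18 h at 37 C. Viability was read as ATP-dependent luciferase luminescence after 30 min at room temperature.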

Test [2] is described as follows: qHTS of pediatric cancer cell lines to identify multiple opportunities for drug repurposing: Primary screen for SK-N-SH cells (AID 1347098). Note: potency is the fitted concentration of half-maximal effect; nearly all actives have a fitted effect of over 65% in size. As to conditions: SK-N-SH viability, CellTiter-Glo luminescence, 48 h. The procedure, abridged:
(§1)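 Cells (500-1,000/well) rested 5 h, then received compounds for 48 h; metabolically active cells were measured by CellTiter-Glo luminescence. Final concentrations spanned up to 46 µM (MIPE, 11-point) or 0.59 nM-46 µM (NPC, 8-point) in primary screens, 11-point in follow-ups.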

Test [3] in a line: qHTS of pediatric cancer cell lines to identify multiple opportunities for drug repurposing: Primary screen for Rh18 cells (AID 1347102). Note: potency is the fitted concentration of half-maximal effect; nearly all actives have a fitted effect of over 65% in size. As to conditions: Rh18 rhabdomyosarcoma viability, CellTiter-Glo luminescence, 48 h. Put shortly: as §1
Test [4] in a line: qHTS of pediatric cancer cell lines to identify multiple opportunities for drug repurposing: Primary screen for MG 63 (6-TG R) cells (AID 1347105). Note: potency is the fitted concentration of half-maximal effect; nearly all actives have a fitted effect of over 50% in size. As to conditions: MG 63 (6-TG R) viability, CellTiter-Glo, 48 h. The procedure, abridged: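 Readout: CellTiter-Glo luminescence, 48 h treatment. Controls DMSO (neutral) and bortezomib 2.3 µM final (positive). Potency and efficacy taken from primary-screen concentration-response curves.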
On the technique in general: qHTS replaces the single test concentration by a dilution series.

In test [5] the target is Voltage-gated inwardly rectifying potassium channel KCNH2 (Homo sapiens) (UniProt Q12809). The test can be described thus: qHTS Assay for Small Molecule Inhibitors of the Human hERG Channel Activity (AID 588834).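 Note: top concentration of the series differs between compounds; % is set by controls: 0 for no effect and ±100 for the full control effect; lower thallium flux fluorescence means stronger hERG block; nearly all actives have a fitted effect of over 50% in size.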 As to conditions: U2OS BacMam hERG, FluxOR thallium flux fluorescence; series mostly up to 46.1 µM. Put shortly: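 U2OS cells transduced with hERG via BacMam (MOI ~100), plated 2000/well, loaded with FluxOR thallium dye, compound ~10 min, then stimulation buffer; fluorescence decrease read kinetically; AC50 from Hill fits.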
Sequence of Voltage-gated inwardly rectifying potassium channel KCNH2 (Homo sapiens) (Q12809 whole entry, looked up): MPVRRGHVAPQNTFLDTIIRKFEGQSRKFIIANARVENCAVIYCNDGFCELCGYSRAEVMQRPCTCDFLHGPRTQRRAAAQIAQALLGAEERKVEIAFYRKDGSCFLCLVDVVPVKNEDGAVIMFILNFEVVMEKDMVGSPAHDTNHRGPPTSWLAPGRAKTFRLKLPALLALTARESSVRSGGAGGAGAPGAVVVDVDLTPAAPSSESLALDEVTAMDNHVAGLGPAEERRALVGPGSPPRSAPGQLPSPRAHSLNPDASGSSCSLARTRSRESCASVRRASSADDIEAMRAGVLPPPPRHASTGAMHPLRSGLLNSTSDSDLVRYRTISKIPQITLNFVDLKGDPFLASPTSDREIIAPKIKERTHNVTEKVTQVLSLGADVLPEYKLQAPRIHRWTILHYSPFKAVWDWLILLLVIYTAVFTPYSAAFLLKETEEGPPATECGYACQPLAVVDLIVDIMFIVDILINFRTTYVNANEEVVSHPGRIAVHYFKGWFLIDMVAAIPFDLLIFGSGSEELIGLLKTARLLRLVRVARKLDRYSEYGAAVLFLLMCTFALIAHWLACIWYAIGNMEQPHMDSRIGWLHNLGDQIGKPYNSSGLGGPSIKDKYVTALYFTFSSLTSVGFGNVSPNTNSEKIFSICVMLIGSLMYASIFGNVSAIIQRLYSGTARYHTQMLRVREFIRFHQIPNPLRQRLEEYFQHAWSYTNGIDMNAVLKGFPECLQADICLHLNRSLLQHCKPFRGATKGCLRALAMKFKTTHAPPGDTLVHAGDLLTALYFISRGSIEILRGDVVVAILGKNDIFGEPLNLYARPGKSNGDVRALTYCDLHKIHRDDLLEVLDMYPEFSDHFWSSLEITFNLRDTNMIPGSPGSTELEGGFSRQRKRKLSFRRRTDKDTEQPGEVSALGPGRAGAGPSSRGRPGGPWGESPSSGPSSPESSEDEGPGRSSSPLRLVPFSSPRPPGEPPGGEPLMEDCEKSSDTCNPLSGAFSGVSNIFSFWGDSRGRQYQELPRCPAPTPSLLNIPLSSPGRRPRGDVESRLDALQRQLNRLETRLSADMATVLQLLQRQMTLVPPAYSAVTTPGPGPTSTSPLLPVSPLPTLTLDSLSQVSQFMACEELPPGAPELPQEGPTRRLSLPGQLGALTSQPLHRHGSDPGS

Test [6] has as its system Zika virus NS2B-NS3 protease (unlinked). The test can be described thus: Optimization of GU AMC qHTS for Zika virus inhibitors: Unlinked NS2B-NS3 protease assay (AID 1347151).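 Note: 0% = no-inhibitor control and -100% = no-enzyme control; nearly all actives have a fitted effect of over 80% in size.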 The settings on record: recombinant ZIKV NS2B-NS3 protease, fluorogenic AMC substrate; series mostly up to 52.5 µM. Put shortly:
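Noncovalent complex of NS2B hydrophilic domain and NS3 protease domain, 25 nM final, in 10 mM Tris-HCl pH 8.0, 0.01% Tween 20. AMC fluorescence change over 15 min at room temperature was fitted to a 4-parameter Hill equation.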

The next test deals with ATS189. In words: qHTS profiling for inhibitors of Plasmodium falciparum proliferation (AID 504749). Note: potency is the fitted concentration of half-maximal effect; nearly all actives have a fitted effect of over 60% in size. The settings on record: P. falciparum in erythrocytes, SYBR Green DNA, 72 h; series mostly up to 28.7 µM. The procedure, abridged:
(§2)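 Infected RBCs, 0.3% parasitemia/2.5% Hct final; cpd 72 h, 37 C, 5% CO2; lysis buffer with saponin/triton/SYBR Green I, o/n RT dark; FI 485/535; norm. to artemisinin (0.29 uM) and DMSO.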

A further test relates to CP191. The test is described as above. As to conditions: P. falciparum in erythrocytes, SYBR Green DNA, 72 h; series mostly up to 28.7 µM. Put shortly: as §2
The next test deals with CP265. Described as above. As to conditions: P. falciparum in erythrocytes, SYBR Green DNA, 72 h; series mostly up to 28.7 µM. Put shortly:
as §2

For a further test, the system named is DIV14. The description is as above. The settings on record: P. falciparum in erythrocytes, SYBR Green DNA, 72 h; series mostly up to 28.7 µM. The procedure, abridged: as §2
For a further test, the system named is DIV17. The test is described as above. The settings on record: P. falciparum in erythrocytes, SYBR Green DNA, 72 h; series mostly up to 28.7 µM. The procedure, abridged: as §2
The test system of the next test is ECU. The test is described as above. As to conditions: P. falciparum in erythrocytes, SYBR Green DNA, 72 h; series mostly up to 28.7 µM. The procedure, abridged: as §2
The test system of another test is HB3. The test is described as above. As to conditions: P. falciparum in erythrocytes, SYBR Green DNA, 72 h; series mostly up to 28.7 µM. Put shortly: as §2
The test system of another test is N140. Described as above. The settings on record: P. falciparum in erythrocytes, SYBR Green DNA, 72 h; series mostly up to 28.7 µM. Put shortly: as §2
Another test relates to P93_24. The description is as above. As to conditions: P. falciparum in erythrocytes, SYBR Green DNA, 72 h; series mostly up to 28.7 µM. Put shortly: as §2
In the next test the test system is P94_40. The test is described as above. The settings on record: P. falciparum in erythrocytes, SYBR Green DNA, 72 h; series mostly up to 28.7 µM. The procedure, abridged: as §2
The next test deals with PC26. Described as above. The settings on record: P. falciparum in erythrocytes, SYBR Green DNA, 72 h; series mostly up to 28.7 µM. Put shortly: as §2
The test system of another test is TAB109. The test is described as above. As to conditions: P. falciparum in erythrocytes, SYBR Green DNA, 72 h; series mostly up to 28.7 µM. Put shortly: as §2
For another test, the system named is TAB113. The description is as above. As to conditions: P. falciparum in erythrocytes, SYBR Green DNA, 72 h; series mostly up to 28.7 µM. The procedure, abridged:
as §2

The next test deals with TAB165. Described as above. The settings on record: P. falciparum in erythrocytes, SYBR Green DNA, 72 h; series mostly up to 28.7 µM. The procedure, abridged:
as §2

Values joined by “and” are separate entries in the source; they are usually repeats but may differ in a detail not shown here. Equal values may be shown once. Inconclusive results are not listed. Unmarked numbers belong to inactive results. Active and inactive are the calls of the source. Calls come from the whole dose curve; as a rule, active = well fitted curve in the direction sought with a large enough effect; inconclusive = small, poorly fitted or top-dose-only effect, or another doubt; inactive = no such curve, though single readings can be large; an effect the other way counts as inactive or inconclusive.

As to `Nc1ccc(N)c([N+](=O)[O-])c1`, the max response in test [1] was -1.33% and -23.7%.

In the case of `CCN(CC)c1ccc(C(=C2C=CC(=[N+](CC)CC)C=C2)c2cc(S(=O)(=O)O)ccc2S(=O)(=O)[O-])cc1`, the Potency was 3.86 µM (active) in [2], 11.9 µM (active) in test [3] and 16.8 µM (active) in test [4].

In the case of `CC[C@H](C)[C@H]1O[C@]2(CC[C@@H]1C)C[C@@H]1C[C@@H](C/C=C(\C)[C@@H](O[C@H]3C[C@H](OC)[C@@H](O[C@H]4C[C@H](OC)[C@@H](O)[C@H](C)O4)[C@H](C)O3)[C@@H](C)/C=C/C=C3\CO[C@@H]4[C@H](O)C(C)=C[C@@H](C(=O)O1)[C@]34O)O2`, the Potency result in [5] and in test [6] was “inactive” throughout.

Consider `O=C(CC1NCCC[C@H]1O)Cn1cnc2cc(Br)c(Cl)cc2c1=O` (stereo not given in full), for which the Potency in the test on ATS189 was 4.47 µM (active); with CP191, 2.82 µM (active); in the test on CP265, 5.01 µM (active); with DIV14, 3.01 µM (active); with DIV17, 3.38 µM (active); with ECU, 5.01 µM (active). Moreover, the Potency in the test with HB3 was 2 µM (active); in the test with N140, 3.16 µM (active); in the test on P93_24 it was 1.41 µM (active); with P94_40, 1.41 µM (active); in the test with PC26, 3.79 µM (active); in the test with TAB109 it was 0.794 µM (active). The Potency with TAB113 was 2.24 µM (active); in the test with TAB165 it was 1 µM (active).
